Measured values taken from PubChem BioAssay.
Several values for one entry are separate records, joined by “and”; a condition that tells them apart may be missing. Identical values can stand only once. Activity calls are given as the source filed them.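 Rule for the calls, unless noted: active = inhibition at or above 50% relative to wild type and mutant plate controls; inactive = inhibition below 50%.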

Assays:
[1] = inhibitors of TNFa-induced NFkB p65 translocation, primary screen, imaging, HUVEC, MLSMR starter and 10KST1 sets (AID 438;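 active = inhibition above 20% together with a positive visual image hit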;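 note: compound added about 3h40 before a 20 min TNFalpha stimulation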;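 for inhibition: signal is the nuclear over cytoplasmic p65 intensity ratio per well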); details: HUVEC TNFa-induced p65 nuclear translocation; cell count: measured here: nuclei count (cytotoxicity indicator), at 2.08 µM; inhibition: at 2 µM, stronger effect = higher value, 0% TNFa-plus-vehicle, 100% no-TNFa wells
[2] = reduction of polyQ htt aggregates in cells – imaging, exon1htt(103Q)mCFP cells, high-content imaging, primary screen (AID 483;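 active = visual image review flags a hit and inhibition of aggregation exceeds 20%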;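 note: compound exposure lasted 3 days before fixation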;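 for nuclei count: percent of the per-plate median nuclei count of sample wells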); details: exon1htt(103Q)mCFP cell line, aggregate imaging, at 2 µM; inhibition of aggregation: stronger effect = higher value; nuclei count: measured here: cell count, toxicity
[3] = endothelial E-selectin expression blockers – imaging, HUVEC, immunofluorescence, MLSMR starter and 10KST1 sets, primary screen (AID 487;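 active = visually confirmed hit in the image check and inhibition above 20%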;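 for inhibition: signal is fraction of cell area covered by stained E-selectin grains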;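 for nuclei count: 100% = median nuclei count of all wells on the same plate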); details: HUVEC TNFalpha-induced E-selectin immunofluorescence imaging, at 2 µM; inhibition: stronger effect = higher value; nuclei count: measured here: cell number, toxicity
[4] = Primary imaging screen for DUSP6 inhibitors that restore phospho-Erk in transfected HeLa cells, chemical complementation (AID 609;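 active = compounds giving at least 50% inhibition in the cell-based MKP-3 phosphatase rescue imaging test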;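 for inhibition: phospho-Erk level distribution per well compared with pooled transfected vehicle control wells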); details: HeLa MKP-3 transfected, phospho-Erk imaging KS statistic, at 10 µM, cells stimulated with TPA for 15 min
[5] = target: Dual specificity protein phosphatase 6 (Homo sapiens) (UniProt Q16828); assay: as above; details: HeLa MKP-3 transfected, phospho-Erk imaging KS statistic; at 10 µM; stronger effect = higher value; cells stimulated with TPA for 15 min
Dual specificity protein phosphatase 6 (Homo sapiens), sequence (Q16828 whole entry, looked up): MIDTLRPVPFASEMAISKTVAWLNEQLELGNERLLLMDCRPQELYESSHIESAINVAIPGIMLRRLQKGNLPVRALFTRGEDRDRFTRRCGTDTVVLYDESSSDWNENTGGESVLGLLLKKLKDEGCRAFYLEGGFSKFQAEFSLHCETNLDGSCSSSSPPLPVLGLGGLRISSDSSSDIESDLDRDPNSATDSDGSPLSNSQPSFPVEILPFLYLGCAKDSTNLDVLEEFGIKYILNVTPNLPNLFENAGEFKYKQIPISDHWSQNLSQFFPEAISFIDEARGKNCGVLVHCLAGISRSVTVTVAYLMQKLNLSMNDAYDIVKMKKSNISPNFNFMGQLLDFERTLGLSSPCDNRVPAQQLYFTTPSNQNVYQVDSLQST

[6] = target: Voltage-gated potassium channel subunit beta-2 (Rattus norvegicus) (UniProt P62483); assay: inhibitors of rat Kvbeta2 reductase activity – biochemical, NADPH fluorescence, primary screen (AID 622;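 active = fluorescence slope higher than the sample average by over 3 SD, cut at about -0.22 in these data, passing the limit was not always enough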;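 note: slope of raw intensity against log time taken from 70 to 1610 s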); details: recombinant KvBeta, 4-cyanobenzaldehyde reduction, at 10 µM, stronger effect = higher value
Voltage-gated potassium channel subunit beta-2 (Rattus norvegicus), sequence (P62483 whole entry, looked up): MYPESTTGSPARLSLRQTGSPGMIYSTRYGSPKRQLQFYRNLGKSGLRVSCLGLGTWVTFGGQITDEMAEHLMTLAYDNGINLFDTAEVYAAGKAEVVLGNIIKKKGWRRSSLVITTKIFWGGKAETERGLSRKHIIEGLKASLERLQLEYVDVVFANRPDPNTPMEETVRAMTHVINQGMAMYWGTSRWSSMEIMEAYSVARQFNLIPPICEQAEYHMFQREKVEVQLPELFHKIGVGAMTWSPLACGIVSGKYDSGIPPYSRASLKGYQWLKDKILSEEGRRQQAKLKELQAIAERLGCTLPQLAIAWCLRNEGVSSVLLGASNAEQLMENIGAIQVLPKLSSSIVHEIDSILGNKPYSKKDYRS

[7] = target: Voltage-gated potassium channel subunit beta-2 (Rattus norvegicus) (UniProt P62483); assay: enhancers of rat Kvbeta2 NADPH turnover – biochemical, NADPH fluorescence, primary screen (AID 623;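 active = NADPH fluorescence slope more negative than the mean of all samples by about 3 SD, 99.7% confidence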;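 note: fluorescence intensity change per second fitted from 20 to 320 s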); details: Recombinant KvBeta, NADPH fluorescence decrease slope, 10 min; at 10 µM; stronger effect = lower value
[8] = target: Alpha-2C adrenergic receptor (Homo sapiens) (UniProt P18825); assay: compounds altering alpha2C-coupled GIRK flux – cell-based, HEK293 alpha2C/GIRK1/2, thallium flux, primary screen (AID 624;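 active = fluorescence slope after compound addition differing from the mean of all screened samples at 99.7% confidence, in either direction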;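 note: slope of fluorescence ratio to pre-addition baseline per second over 15 to 24 s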); details: thallium flux BTC fluorescence, at 10 µM, actives lie on both sides
Alpha-2C adrenergic receptor (Homo sapiens), sequence (P18825 whole entry, looked up): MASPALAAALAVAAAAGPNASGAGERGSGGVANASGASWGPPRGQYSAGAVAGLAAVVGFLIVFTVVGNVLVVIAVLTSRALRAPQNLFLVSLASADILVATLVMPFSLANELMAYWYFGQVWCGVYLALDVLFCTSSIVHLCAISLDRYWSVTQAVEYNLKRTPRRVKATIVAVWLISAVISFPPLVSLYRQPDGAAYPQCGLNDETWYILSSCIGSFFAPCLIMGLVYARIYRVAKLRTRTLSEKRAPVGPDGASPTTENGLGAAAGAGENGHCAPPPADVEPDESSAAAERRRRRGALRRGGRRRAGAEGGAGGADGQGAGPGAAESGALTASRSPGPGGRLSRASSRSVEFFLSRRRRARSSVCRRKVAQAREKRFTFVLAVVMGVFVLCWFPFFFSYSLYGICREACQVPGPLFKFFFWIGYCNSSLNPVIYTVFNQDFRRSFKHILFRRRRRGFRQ

[9] = target: Muscarinic acetylcholine receptor M4 (Homo sapiens) (UniProt P08173); assay: M4-linked GIRK flux change, two-sided – cell-based, HEK293 M4/GIRK, thallium flux, BTC-AM, M4 allosteric agonist project, primary screen (AID 625;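 active = fluorescence slope after compound addition differing from the mean of all tested samples at 99.7% confidence, mostly higher but some lower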;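 note: thallium influx through GIRK channels coupled to M4 in HEK293 cells with BTC-AM dye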); details: at 10 µM, actives lie on both sides
Muscarinic acetylcholine receptor M4 (Homo sapiens), sequence (P08173 whole entry, looked up): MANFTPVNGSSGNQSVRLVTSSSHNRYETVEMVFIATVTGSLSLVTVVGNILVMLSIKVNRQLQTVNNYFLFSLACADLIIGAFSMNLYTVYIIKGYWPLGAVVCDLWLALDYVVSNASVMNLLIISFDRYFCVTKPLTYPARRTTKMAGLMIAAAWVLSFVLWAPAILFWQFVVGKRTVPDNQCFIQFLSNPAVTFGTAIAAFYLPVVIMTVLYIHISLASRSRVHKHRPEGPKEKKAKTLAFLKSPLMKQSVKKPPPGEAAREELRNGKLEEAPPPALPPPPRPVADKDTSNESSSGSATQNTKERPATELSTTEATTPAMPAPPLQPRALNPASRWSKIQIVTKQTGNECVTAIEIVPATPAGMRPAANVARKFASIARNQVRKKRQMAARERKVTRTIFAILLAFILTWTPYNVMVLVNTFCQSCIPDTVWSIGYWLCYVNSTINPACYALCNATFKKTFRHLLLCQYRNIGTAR

[10] = inhibitors of larval lipid processing in zebrafish, primary screen, whole organism, PED6 fluorescence, gall bladder and intestine (AID 686;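 active = a full or partial loss of lipid-probe fluorescence in the fish gall bladder, intestine or both, judged by eye; inactive = no fluorescence loss, or compound toxic to the fish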;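 note: larvae 5 to 7 days old with five fish per well; signal comes from phospholipase A2 cleavage of quenched PED6 carried via bile; overnight exposure to compound and PED6 before scoring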); details: Zebrafish larvae PED6 lipid processing, fluorescence scoring; screened at 20 µM (by protocol)
[11] = loss of swimming-algae plug formation – whole organism, Chlamydomonas reinhardtii, WT vs cilia-less mutant, absorbance, 96-well, primary screen (AID 463189); details: Chlamydomonas reinhardtii gravitaxis, OD600 absorbance, 2 days; at 10 µM; stronger effect = higher value;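 note: 0% = wild type cc124 cells in DMSO and 100% = ciliumless bld1 mutant cells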
[12] = blockers of RIG-like receptor reporter activation – cell-based, Sendai virus stimulus, luciferase, 10K MLSCN set, TLR/RLR signaling modifier project, primary screen (AID 602276;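 active = inhibition at or above 50% at 10 µM; inactive = inhibition below 50%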;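 note: firefly luciferase from ISG56 promoter only with Renilla not read in this screen; 0% = Sendai virus plus DMSO and 100% = medium plus DMSO without virus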); details: HEK293 RL24 IRF3 luciferase reporter, at 10 µM, stronger effect = higher value
[13] = TLR3 IRF3 reporter activation blockers – cell-based, poly I:C stimulus, luciferase, 10K MLSCN set, primary screen (AID 602277;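 active = inhibition of the reporter signal at or above 50%; inactive = inhibition below 50%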); details: HEK293-TLR3 RL24 IRF3 luciferase reporter, at 10 µM, stronger effect = higher value
[14] = measured here: cell density z-score
[15] = measured here: nuclear c-Myc green intensity z-score
[16] = measured here: nuclear pErk red intensity z-score, stronger effect = higher value

Row | SMILES | cell count [1] | inhibition [1] | inhibition of aggregation [2] | nuclei count [2] [%] | inhibition [3] | nuclei count [3] [%] | z-score [4, 14] | z-score [4, 15] | z-score [4, 16] | inhibition [5] | fluorescence slope [6] | NADPH fluorescence slope [7] | slope [8] | fluorescence slope [9] | outcome [10] | inhibition [11] | inhibition [12] | inhibition [13]
1 | N#Cc1nc(COc2ccc(Br)cc2)oc1N1CCCC1 | 482 | -2.8% (inactive) | -13.8% (inactive) | 111 | 14.5% (inactive) | 132 | -1.92 | 1.26 | 1.21 | 6.04% (inactive) | -0.434 (inactive) | -7e-05 (inactive) | 0.00386 (inactive) | 0.00636 (inactive) | inactive | -0.7% (inactive) | 12.8% (inactive) | 1.37% (inactive)
2 | CCCCOc1ccc(CC(=O)NO)cc1 | 619 | -10.2% (inactive) | -11.8% (inactive) | 91 | -41.8% (inactive) | 111 | -0.368 | -0.467 | -0.347 | -0.493% (inactive) | -0.547 (inactive) | -4.3e-05 (inactive) | 0.00497 (inactive) |  |  | 7.46% (inactive) | 13.6% (inactive) | 31.2% (inactive)
3 | COc1ccc(CNc2oc(COc3ccccc3Cl)nc2C#N)cc1 | 436 | -2.2% (inactive) | 21.3% (inactive) | 81.6 | -70.3% (inactive) | 126 | -0.4 | 0.197 | -0.0244 | 3.5% (inactive) | -0.551 (inactive) | -9.3e-05 (inactive) | 0.00797 (inactive) | 0.0036 (inactive) |  | 31.6% (inactive) | 7.08% (inactive) | 6.46% (inactive)
4 | CN1CCN2c3ccccc3Cc3ccccc3C2C1 (stereo not drawn) | 620 | 1.5% (inactive) | 11.1% (inactive) | 113 | -52% (inactive) | 117 | -0.186 | -0.363 | -0.896 | 19.2% (inactive) | -0.574 (inactive) | -3.8e-05 (inactive) | 0.0196 (active) | 0.0128 (active) | inactive | 15.2% (inactive) and 10.4% (inactive) | 12.6% (inactive) | 45.7% (inactive)
5 | Cc1ccc(NC(=O)CSC2=C(C#N)C(c3ccc4c(c3)OCO4)CC(=O)N2)cc1C (stereo not drawn) | 636 | 1.6% (inactive) | -10.3% (inactive) | 122 | -11.7% (inactive) | 122 | 0.402 | 0.339 | -0.3 | 6.51% (inactive) | -0.486 (inactive) | -2.7e-05 (inactive) | 0.00695 (inactive) | 0.00748 (inactive) | inactive | 25.6% (inactive) | -18.5% (inactive) | -9.47% (inactive)
6 | Cc1cccc(COc2ccc(/C(O)=C3\C(=O)C(=O)N(CCN(C)C)C3c3ccncc3)cc2)c1 (stereo not drawn) | 526 | 3.2% (inactive) | -20.7% (inactive) | 106 | -20.5% (inactive) | 126 | -1.17 | 0.707 | -0.252 | -1.75% (inactive) | -0.434 (inactive) | -0.000161 (inactive) | 0.00578 (inactive) |  |  | -10.1% (inactive) | 9.07% (inactive) | 4.16% (inactive)
7 | CC(NC(=O)Nc1nccs1)(C(F)(F)F)C(F)(F)F | 649 | -2.2% (inactive) | 0.8% (inactive) | 108 | -11.3% (inactive) | 107 | -0.519 | -0.302 | -0.913 | -0.233% (inactive) | -0.47 (inactive) | -3.5e-05 (inactive) | 0.00627 (inactive) | 0.00776 (inactive) | inactive | -9.58% (inactive) | 1.15% (inactive) | 56.3% (active)
8 | CNC(=O)CC(C(=O)O)c1ccc(OC(C)C)cc1 (stereo not drawn) | 649 | -0.5% (inactive) | 26.1% (inactive) | 89.4 | 21.1% (inactive) | 125 | -0.892 | 0.826 | 1.07 | -2.09% (inactive) | -0.454 (inactive) | -4e-05 (inactive) | 0.00593 (inactive) | 0.00492 (inactive) | inactive | 2.81% (inactive) | 12.9% (inactive) | 19.4% (inactive)
9 | CCN(CC)CCOC(=O)C1(c2ccc(OC)c(OC)c2)CCCC1 | 540 | -5.7% (inactive) | -1% (inactive) | 96.9 | -29.5% (inactive) | 96.9 | -0.552 | -0.514 | -0.16 | -13.3% (inactive) | -0.513 (inactive) | -1.5e-05 (inactive) | 0.00483 (inactive) | 0.00575 (inactive) | inactive | 0.789% (inactive) | 13.2% (inactive) | 21% (inactive)
10 | CCN(CC)CCCN1C(=O)C(=O)/C(=C(/O)c2ccccc2)C1c1ccccn1 (stereo not drawn) | 528 | -5.4% (inactive) | 5.1% (inactive) | 104 | -45% (inactive) | 121 | 0.55 | -1.39 | -0.0355 | 7.7% (inactive) | -0.473 (inactive) | -3.7e-05 (inactive) | 0.00741 (inactive) | 0.00518 (inactive) | inactive | 8.25% (inactive) | 2.69% (inactive) | 1.93% (inactive)
11 | Cn1c(/C(C#N)=C/Nc2ccccn2)nc2ccccc21 | 346 | 4.3% (inactive) | -16.9% (inactive) | 88.4 | -44% (inactive) | 135 | -0.331 | -0.988 | 1.63 | 5.26% (inactive) | -0.224 (inactive) | -0.000107 (inactive) | 0.00613 (inactive) |  |  | 2.14% (inactive) | -13.3% (inactive) | -19.7% (inactive)
12 | COC(=O)c1ccccc1NC(=O)CSc1nnc(-c2ccncc2)o1 | 372 | -9.3% (inactive) | 3.1% (inactive) | 99.2 | -75.9% (inactive) | 128 | 0.433 | -0.668 | -1.26 | 3.42% (inactive) | -0.471 (inactive) | -4.2e-05 (inactive) | 0.00552 (inactive) | 0.00541 (inactive) | inactive | 4.81% (inactive) | 5.8% (inactive) | 19.8% (inactive)
13 | c1ccc(-c2nnc(OCCN3CCOCC3)c3ccccc23)cc1 | 493 | -3.3% (inactive) | 18.6% (inactive) | 114 | -85.3% (inactive) | 126 | 0.666 | 0.289 | 1.89 | -5.26% (inactive) | -0.415 (inactive) | -0.000176 (inactive) | 0.00622 (inactive) |  |  | -11.2% (inactive) | 15.1% (inactive) | 20.9% (inactive)
14 | CCc1cc(=O)oc2c(CN3CCN(C)CC3)c(O)c(Cl)cc12 | 430 | 3.2% (inactive) | 27.8% (inactive) | 85.9 | -40.7% (inactive) | 101 | 1.84 | 0.822 | -1.78 | 26.3% (inactive) | -0.266 (inactive) | -4.4e-05 (inactive) | 0.00532 (inactive) |  |  | 13.3% (inactive) | 16.8% (inactive) | 22.6% (inactive)
15 | Cc1c(NC(=O)c2coc(=O)c(Br)c2)c(=O)n(-c2ccccc2)n1C | 620 | 1.7% (inactive) | 3.9% (inactive) | 101 | 4% (inactive) | 113 | -0.496 | 0.153 | -1.2 | 20.3% (inactive) | -0.46 (inactive) | -2.1e-05 (inactive) | 0.0067 (inactive) | 0.00586 (inactive) | inactive | 14% (inactive) | -5.82% (inactive) | 56.8% (active)
16 | CCN(CC)CCNC(=O)c1ccc(NC(C)=O)cc1 | 497 | -5.5% (inactive) | -5.6% (inactive) | 94.5 | 15.6% (inactive) | 104 | -0.982 | 0.436 | 0.661 | 5.79% (inactive) | -0.442 (inactive) | -5.7e-05 (inactive) | 0.00544 (inactive) |  |  | -7.67% (inactive) and -9.65% (inactive) | 12.9% (inactive) | 42.8% (inactive)
17 | CCCC1Cc2c(sc3ncnc(N)c23)CO1 (stereo not drawn) | 492 | -5.3% (inactive) | -8% (inactive) | 80.5 | -49.3% (inactive) | 139 | -0.574 | -0.569 | 0.241 | -1.98% (inactive) | -0.411 (inactive) | -4.2e-05 (inactive) | 0.00633 (inactive) | 0.00429 (inactive) | inactive | 1.24% (inactive) | -2.55% (inactive) | 5.36% (inactive)
18 | COc1ccc(/C(O)=C2\C(=O)C(=O)N(c3cc(C)on3)C2c2ccccc2OC)cc1 (stereo not drawn) | 515 | -2.7% (inactive) | -8.1% (inactive) | 103 | -21.7% (inactive) | 101 | 1.8 | 0.145 | -0.473 | 19.4% (inactive) | -0.469 (inactive) | -6.5e-05 (inactive) | 0.00564 (inactive) | 0.0068 (inactive) | inactive | -3.34% (inactive) | 8.52% (inactive) | -5.11% (inactive)
19 | C1CNCCNCCNCCN1 | 566 | -6.4% (inactive) | 12.4% (inactive) | 109 | -31.7% (inactive) | 105 | -1.12 | -0.574 | 0.0503 | 10.2% (inactive) | -0.481 (inactive) | -4.4e-05 (inactive) | 0.00519 (inactive) |  |  | 1.09% (inactive) | 13.2% (inactive) | 41.9% (inactive)
20 | COC(=O)CC1SC(=O)NC1=O (stereo not drawn) | 552 | -6.8% (inactive) | 26.4% (inactive) | 110 | -98.9% (inactive) | 124 | -1.23 | -0.523 | 0.399 | 5.26% (inactive) | -0.414 (inactive) | -0.000171 (inactive) | 0.00686 (inactive) |  |  | 6.27% (inactive) | 1.46% (inactive) | 8.22% (inactive)
